The source of these data is the supplement of paper PMC10646978.

Each structure is given as a SMILES string. ± gives the standard deviation.

What all share (settings): modulator concentration 10 µM
The subject of test [1] is RAW-Dual (murine macrophage reporter line). The test can be described thus: NF-kB reporter (SEAP) activity fold change vs agonist alone; higher = enhanced NF-kB activity. Summed up:
(§1)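 RAW-Dual murine macrophage reporter cells were seeded at 50 000 per well in 384-well plates and pre-incubated 1 hour at 37 °C with compound pin-transferred to 10 μM final. After 1 hour, a PRR agonist was added and cells incubated overnight. Supernatant NF-κB (SEAP, QUANTI-Blue, 620 nm absorbance) and IRF (Lucia luciferase, QUANTI-Luc, luminescence) signals were divided by the mean agonist-only control on the same plate to give fold change. Two replicate plates were averaged, with errors by propagation.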

Test [2] shares this test system. The test can be described thus: IRF reporter (Lucia luciferase) activity fold change vs agonist alone; higher = enhanced IRF activity. Summed up: as §1
The test system is the same in test [3]. The test can be described thus: viability score (confluency relative to resting cells, overnight) (fraction); higher = more viable, active = viable (0.7 or more). Put shortly:
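Compound was added at a final 10 μM to RAW-Dual macrophages in 384-well plates and left overnight. Confluency was imaged with IncuCyte, and two masks were generated in IncuCyte software over all imaged wells. Each viability score is confluency relative to resting cells, and a compound met the cutoff only when both masks were above 70% of resting cells.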

The mark [4] stands for this setting: agonist: CpG ODN 1826 0.5 ug/mL.

As for `Cc1ccc(CC(=O)N2CCNC(=O)C2(C)C)cc1C`, the NF-kB reporter in test [1] (setting [4]) was 1.08 ± 0.11; in test [1] (agonist: LPS 0.1 ug/mL), 1.07 ± 0.1; in test [1] (agonist: MPLA […]) it was 0.989 ± 0.031. For the same compound, the IRF reporter in test [2] (agonist: 3'3'-cGAMP 10 ug/mL) was 0.865 ± 0.042; in test [2] (agonist: LPS 0.1 ug/mL), 0.941 ± 0.044; in test [2] (agonist: MPLA […]) it was 0.87 ± 0.085. In addition, the viability score in test [3] is 0.999 (active).
As for `O=C(Nc1ccc(-c2cn3ccsc3n2)cc1)NC1CCCCC1`, the figures for the NF-kB reporter in test [1] (setting [4]), in test [1] (agonist: LPS 0.1 ug/mL) and in test [1] (agonist: MPLA […]) were 2.23 ± 0.14, 1.16 ± 0.12 and 1.59 ± 0.11, respectively. Besides, the IRF reporter in test [2] (agonist: 3'3'-cGAMP 10 ug/mL) is 0.5 ± 0.032; in test [2] (agonist: LPS 0.1 ug/mL), 0.923 ± 0.086; in test [2] (agonist: MPLA […]), 1.22 ± 0.18. Besides, in test [3], the viability score is 0.826 (active).
On to `O=C(NCCCOc1cccc2cccnc12)c1cnccn1`, for which the NF-kB reporter in test [1] (setting [4]) was determined as 1.03 ± 0.059; in test [1] (agonist: LPS 0.1 ug/mL), 0.979 ± 0.094; in test [1] (agonist: MPLA […]), 0.998 ± 0.035. The results for the IRF reporter in test [2] (agonist: 3'3'-cGAMP 10 ug/mL), in test [2] (agonist: LPS 0.1 ug/mL) and in test [2] (agonist: MPLA […]) were 0.95 ± 0.036, 1.01 ± 0.052 and 0.99 ± 0.1, respectively. In addition, the viability score in test [3] is 1 (active).
For the compound `COc1ccccc1N1C(=O)C(=Cc2ccc3c(c2)OCO3)SC1=S`, the NF-kB reporter in test [1] (setting [4]) came to 0.99 ± 0.16; in test [1] (agonist: LPS 0.1 ug/mL) it was 1.05 ± 0.17; in test [1] (agonist: MPLA […]), 0.945 ± 0.14. For the same compound, the IRF reporter in test [2] (agonist: 3'3'-cGAMP 10 ug/mL) is 0.951 ± 0.046; in test [2] (agonist: LPS 0.1 ug/mL) it was 1.2 ± 0.24; in test [2] (agonist: MPLA […]), 1.22 ± 0.36. For the same compound, the viability score in test [3] was 0.999 (active).
In the case of `COc1ccc(OC)c(C2CC(c3ccc(Cl)cc3)=NN2S(C)(=O)=O)c1` (stereo unspecified), the NF-kB reporter in test [1] (setting [4]) came out at 0.853 ± 0.073; in test [1] (agonist: LPS 0.1 ug/mL), 0.897 ± 0.09; in test [1] (agonist: MPLA […]), 1.04 ± 0.12. For the same compound, the IRF reporter was found to be 0.829 ± 0.068 in test [2] (agonist: 3'3'-cGAMP 10 ug/mL), 1.15 ± 0.22 in test [2] (agonist: LPS 0.1 ug/mL) and 1.19 ± 0.43 in test [2] (agonist: MPLA […]). In test [3], the viability score was 0.986 (active).
Regarding `O=c1oc2ccccc2c(O)c1Cc1c(O)c2ccccc2oc1=O`, the NF-kB reporter was found to be 1.06 ± 0.089 in test [1] (setting [4]), 0.972 ± 0.061 in test [1] (agonist: LPS 0.1 ug/mL) and 1.03 ± 0.051 in test [1] (agonist: MPLA […]). The IRF reporter in test [2] (agonist: 3'3'-cGAMP 10 ug/mL) is 1.06 ± 0.12; in test [2] (agonist: LPS 0.1 ug/mL), 0.916 ± 0.048; in test [2] (agonist: MPLA […]), 0.844 ± 0.07. Moreover, in test [3], the viability score is 0.997 (active).
Take `COc1ccc2ncc(S(=O)(=O)c3ccccc3)c(N3CCN(c4ccccc4)CC3)c2c1`: the NF-kB reporter in test [1] (setting [4]) stood at 0.611 ± 0.034; in test [1] (agonist: LPS 0.1 ug/mL) it was 0.924 ± 0.068; in test [1] (agonist: MPLA […]), 1.14 ± 0.13. Further, the IRF reporter in test [2] (agonist: 3'3'-cGAMP 10 ug/mL) worked out at 1.05 ± 0.036; in test [2] (agonist: LPS 0.1 ug/mL), 1.4 ± 0.16; in test [2] (agonist: MPLA […]), 1.13 ± 0.14. For the same compound, the viability score in test [3] is 0.981 (active).
Consider `O=C(NCCCc1cnc2ncnn2c1)c1cccc2ccccc12`, for which the NF-kB reporter in test [1] (setting [4]) came to 0.88 ± 0.039; in test [1] (agonist: LPS 0.1 ug/mL), 0.857 ± 0.071; in test [1] (agonist: MPLA […]), 1.06 ± 0.059. Further, the IRF reporter in test [2] (agonist: 3'3'-cGAMP 10 ug/mL) was 1.02 ± 0.057; in test [2] (agonist: LPS 0.1 ug/mL) it was 1.23 ± 0.14; in test [2] (agonist: MPLA […]), 1.45 ± 0.39. Moreover, the viability score in test [3] was 0.98 (active).
In the case of `Cc1ccc(S(=O)(=O)N=C(Nc2ccc([N+](=O)[O-])cc2)c2ccccc2)cc1`, the NF-kB reporter in test [1] (setting [4]) turned out to be 1.06 ± 0.075; in test [1] (agonist: LPS 0.1 ug/mL), 1.13 ± 0.074; in test [1] (agonist: MPLA […]) it was 0.928 ± 0.06. Further, the IRF reporter in test [2] (agonist: 3'3'-cGAMP 10 ug/mL) is 0.958 ± 0.032; in test [2] (agonist: LPS 0.1 ug/mL) it was 1.39 ± 0.32; in test [2] (agonist: MPLA […]), 1.22 ± 0.16. Moreover, the viability score in test [3] is 1 (active).
On to `Clc1ccc(Nc2nc(Nc3ccc(Cl)cc3)nc(N3CCOCC3)n2)cc1`, for which the results for the NF-kB reporter in test [1] (setting [4]), in test [1] (agonist: LPS 0.1 ug/mL) and in test [1] (agonist: MPLA […]) were 0.794 ± 0.072, 0.902 ± 0.068 and 1.1 ± 0.15, respectively. Besides, the IRF reporter in test [2] (agonist: 3'3'-cGAMP 10 ug/mL) is 0.805 ± 0.12; in test [2] (agonist: LPS 0.1 ug/mL) it was 1.26 ± 0.23; in test [2] (agonist: MPLA […]), 1.37 ± 0.45. For the same compound, the viability score in test [3] is 1.03 (active).
As to `CN(C)CCCC1(c2ccc(F)cc2)OCc2cc(C#N)ccc21.O=C(O)C(=O)O` (stereo unspecified), the NF-kB reporter in test [1] (setting [4]) is 1.13 ± 0.21; in test [1] (agonist: LPS 0.1 ug/mL), 1.12 ± 0.32; in test [1] (agonist: MPLA […]) it was 1.07 ± 0.077. Also, the IRF reporter in test [2] (agonist: 3'3'-cGAMP 10 ug/mL) is 0.836 ± 0.047; in test [2] (agonist: LPS 0.1 ug/mL) it was 1.28 ± 0.3; in test [2] (agonist: MPLA […]) it was 1.29 ± 0.1. Moreover, the viability score in test [3] was 0.993 (active).
As for `Ic1cccc(Cn2nnc(-c3ccccc3)n2)c1`, the NF-kB reporter in test [1] (setting [4]) worked out at 0.76 ± 0.06; in test [1] (agonist: LPS 0.1 ug/mL) it was 0.98 ± 0.048; in test [1] (agonist: MPLA […]) it was 1.38 ± 0.15. Also, the IRF reporter came out at 0.872 ± 0.04 in test [2] (agonist: 3'3'-cGAMP 10 ug/mL), 1.28 ± 0.12 in test [2] (agonist: LPS 0.1 ug/mL) and 1.51 ± 0.18 in test [2] (agonist: MPLA […]). The viability score in test [3] is 1.01 (active).
Take `COCCOC(=O)C1=C(C)NC(C)=C(C(=O)OC(C)C)C1c1cccc([N+](=O)[O-])c1` (stereo unspecified): the NF-kB reporter stood at 0.837 ± 0.07 in test [1] (setting [4]), 1.05 ± 0.064 in test [1] (agonist: LPS 0.1 ug/mL) and 0.88 ± 0.076 in test [1] (agonist: MPLA […]). The IRF reporter in test [2] (agonist: 3'3'-cGAMP 10 ug/mL) was found to be 1.11 ± 0.037; in test [2] (agonist: LPS 0.1 ug/mL), 1.31 ± 0.18; in test [2] (agonist: MPLA […]), 1.11 ± 0.13. Further, the viability score in test [3] is 0.979 (active).
